Sampled rows, rich in hits. Any-hit rate of the full collection: about 4.9%.
SKKanGAS inh – S. pyogenes SKKanGAS growth inhibitors in kanamycin, primary screen, streptokinase expression inhibitor project, SKKanGAS strain, BacTiter-Glo luminescence | 6 h | inhibition, % at 7.5 µM | 300,000 tested, 1.3% active;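 active = mean replicate score, as percent of positive control median, at least 50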;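 note: strain carries kanamycin resistance gene driven by streptokinase promoter and grows in 40 µg/ml kanamycin; loss of luminescence reflects streptokinase promoter inhibition or plain growth inhibition; 0% = median of DMSO wells and 100% = positive control at its reference dose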
TIM10 inh – growth inhibitors of isogenic TIM10 control yeast, primary screen, counter-screen for tim10-1 yeast inhibitor project, luminescence, uHTS; S. cerevisiae TIM10 strain growth, BacTiter-Glo luminescence, 24 h; inhibition, % at 10 µM; 330,000 tested, 1.4% active; AID 463195, 2010;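 active = inhibition of 40% or more at the single tested concentration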;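 note: wild-type TIM10 isogenic control strain grown at permissive 25 °C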
NALP3 yeast inh – NALP3 inflammasome inhibitors in reconstituted yeast, primary screen, luminescence, uHTS. Yeast reconstituted NLRP3/ASC/caspase-1, beta-gal luminescence, 24 h. inhibition, % at 10 µM. 330,000 tested, 0.39% active. AID 2825, 2010;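 active = inhibition of 50% or more; inactive = inhibition below 50%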;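 note: plate controls were induced DMSO wells for no effect and uninduced yeast grown without galactose for full effect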
NALP1 inh – NALP1 inflammasome inhibitors in reconstituted yeast, colorimetric, S. cerevisiae, triplicate retest | S. cerevisiae NALP1/ASC/caspase-1 growth, X-gal OD620, 72 h | inhibition, % at 10 µM | 280,000 tested, 0.61% active | AID 2071, 2009; in the data active = inhibition mostly above about 24%, no sharp cut-off; inactive = mostly below about 32%
tim10-1 inh – growth inhibitors of tim10-1 mutant yeast, primary screen, luminescence, uHTS; S. cerevisiae tim10-1 ts strain growth, BacTiter-Glo, 24 h; inhibition, % at 20 µM; 330,000 tested, 2.2% active; AID 463190, 2010;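 active = inhibition of at least 40%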;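 note: mutant grown at 25 °C; 0% = DMSO wells with yeast and 100% = wells holding no yeast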
tim23-1 inh – growth inhibitors of tim23-1 mutant yeast, primary screen, luminescence, uHTS. S. cerevisiae tim23-1 growth, BacTiter-Glo luminescence, 24 h. inhibition, % at 20 µM. 330,000 tested, 1.3% active;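 active = growth inhibition of the mutant yeast at or above 50%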;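 note: temperature-sensitive mutant grown at 25 °C; plate controls were DMSO-treated mutant yeast for no effect and medium wells lacking yeast for full effect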
tim10-1 conf – growth inhibitors of tim10-1 mutant yeast, confirmation, single concentration, luminescence, S. cerevisiae; S. cerevisiae tim10-1 ts strain growth, BacTiter-Glo, 24 h; inhibition, % at 20 µM; 7,400 tested, 56% active; shares compounds with tim10-1 inh;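 active = inhibition of yeast growth at or above a set limit in either of two repeat tests at 20 µM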;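 note: tim10-1 mutant grown at permissive 25 °C to find synthetic lethal compounds; 0% = DMSO yeast wells and 100% = medium wells without yeast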
TIM10 conf – growth inhibitors of wild-type TIM10 yeast, confirmation, counter-screen for tim10-1 synthetic lethality project, single concentration, luminescence, S. cerevisiae; 4,600 tested, 63% active; S. cerevisiae tim10 strain growth, BacTiter-Glo luminescence, 24 h; shares compounds with TIM10 inh; AID 463215, 2010; inhibition, % at 10 µM;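 active = inhibition of yeast growth at or above a set limit in either of two replicates at 10 µM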;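 note: this counterscreen used the strain with wild-type TIM10; 0% = yeast with DMSO and 100% = medium wells lacking yeast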
tim23-1 confirm – tim23-1 mutant yeast growth inhibitors, confirmation, luminescence, single concentration; shares compounds with tim23-1 inh; S. cerevisiae tim23-1 growth, BacTiter-Glo luminescence, 24 h; inhibition, % at 20 µM; 4,400 tested, 83% active; AID 463218, 2010;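 active = inhibition above about 39% in either of two replicate wells at 20 µM, limit read from the data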;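 note: temperature-sensitive tim23-1 mutant grown at 25 °C; 0% = DMSO wells with yeast and 100% = medium wells without yeast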
Starred values were filed as active, the others as inactive; · = no result given.

SMILES	SKKanGAS inh	TIM10 inh	NALP3 yeast inh	NALP1 inh	tim10-1 inh	tim23-1 inh	tim10-1 conf	tim23-1 confirm	others
O=C(/C=C/c1ccc(Cl)cc1Cl)n1cccn1	14.9	53.0*	-11.9	20.5	56.0*	66.2*	57.8*	84.1*	TIM10 conf=-26.1
COc1ccc(N(CC(=O)N2CCN(c3ccccc3F)CC2)S(=O)(=O)c2ccc(C)cc2)cc1	25.8	13.8	17.1	3.0	29.6	21.2	·	·
Cc1ccc(S(=O)(=O)CCC(=O)Nc2ccc(S(=O)(=O)N(C)C)cc2)cc1	3.0	-9.5	-11.0	-9.3	19.4	5.1	·	·
Cc1ccc(OCc2cc(C(=O)NCc3cnn(-c4cccc(F)c4)c3)no2)cn1	-3.8	21.6	22.2	6.5	43.7*	62.1*	-7.8	59.7*
Cc1csc2nc(O)c(C(=O)NC3CCCCC3)c(=O)n12	0.1	14.1	30.3	·	40.1*	73.8*	9.9	55.6*
CN1CCN(C(=O)CCN2C(=O)/C(=C\c3ccc(Cl)cc3)SC2=S)CC1	2.4	18.2	14.5	27.3	33.9	30.5	·	·
CCOc1ccc2c(c1)-c1c(ssc1=S)C(C)(C)N2	-17.7	37.2	34.6	13.2	47.8*	52.1*	40.5*	55.8*
CC(=O)n1c2c(c3ccccc31)OC(N)=C(C#N)C2c1ccc(C(C)C)cc1 (configuration not stated)	12.3	35.4	14.0	34.4*	42.0*	55.3*	36.6*	52.2*
CCNc1ccc2noc3c2c1C(=O)c1ccccc1-3	13.0	29.2	16.3	40.4	55.6*	60.2*	44.1*	49.1*
O=C(O)c1cccc(C(=O)O)c1Br	-6.1	-1.8	1.8	8.9	-17.5	13.0	·	·
CCN(CC)S(=O)(=O)c1ccc(/C=C/C(=O)OCC(=O)Nc2cccnc2Cl)cc1	·	13.9	12.1	·	15.7	29.9	·	·
S=C(N/N=C/c1cccs1)NC1CC2CCC1C2 (configuration not stated)	42.9	50.4*	22.8	-1.2	48.4*	72.3*	46.3*	58.2*	TIM10 conf=60.3*
Cc1nn(-c2ccccc2)c2[nH]c(=O)c(CNCC3CCCO3)cc12 (configuration not stated)	2.1	6.0	7.6	7.1	9.0	-5.3	·	·
OCCNCCCOc1ccc(Cl)cc1Br	0.8	-0.7	25.0	1.9	13.1	9.0	·	·
Cc1cc(OCC(=O)O/N=C(\N)c2ccccc2)cc(C)c1Cl	-18.9	36.1	4.9	-9.8	63.7*	72.8*	49.4*	80.1*
CCc1cccc(CC)c1NC(=O)/C(C#N)=C/c1ccccc1C(F)(F)F	11.3	56.6*	6.6	20.3	41.4*	54.7*	-6.9	42.0*	TIM10 conf=13.5
COC(=O)c1ccc2c(c1)C(C)(C)C(/C=C/c1ccc(O)cc1)=[N+]2C	3.2	55.5*	24.9	52.0*	66.9*	73.4*	63.6*	68.3*	TIM10 conf=55.0*
COc1ccc(C2=NCN(c3ccc(C)cc3)C(=S)N2)cc1	-7.5	3.4	7.1	3.3	-3.3	0.1	·	·
CCCn1c(=O)c(C(=O)NCCc2ccc(OC)cc2)c(O)c2ccccc21	10.0	3.9	22.2	12.4	-24.9	14.4	·	·
CC(NC(=O)COC(=O)c1cc(=O)c2ccccc2o1)c1ccccc1 (configuration not stated)	·	-5.1	5.9	·	-1.5	8.7	·	·
CCCCCCCCNC(=O)/C(C#N)=C/c1ccccc1[N+](=O)[O-]	13.5	63.9*	29.4	33.0	50.4*	83.3*	23.4	46.9*	TIM10 conf=69.8*
COc1ccc(C(=O)C2CCN(S(=O)(=O)c3ccc4c(c3)OCCO4)CC2)cc1	1.0	67.9*	18.1	2.6	56.3*	59.5*	56.5*	45.9*	TIM10 conf=60.7*
Nc1nc(N)c2cc(Sc3ccc4ccccc4c3)ccc2n1	109.2*	17.0	30.6	8.6	88.9*	59.4*	83.8*	68.2*
Cc1ccc(C(CNS(=O)(=O)c2ccc(F)cc2C)N2CCN(C)CC2)cc1 (configuration not stated)	4.2	4.8	20.6	·	-0.5	-10.2	·	·
CC(NCC(=O)Nc1cc(S(=O)(=O)N2CCOCC2)ccc1Cl)c1ccc(Cl)cc1Cl (configuration not stated)	-6.4	32.5	13.9	·	26.9	33.5	·	·
SMILES	SKKanGAS inh	TIM10 inh	NALP3 yeast inh	NALP1 inh	tim10-1 inh	tim23-1 inh	tim10-1 conf	tim23-1 confirm	others
Cc1ccccc1Oc1nc(-c2ccccn2)nc2ccccc12	103.5*	42.7*	37.0	9.1	48.2*	55.8*	27.5	48.8*	TIM10 conf=35.8*
O/N=C/c1cn(-c2ccccc2)nc1-c1ccc2c(c1)OCCO2	-10.5	40.0	35.1	28.6	16.1	-34.3	·	·	TIM10 conf=-3.0
Cc1cccc(-c2nnc(SCC#N)n2-c2ccccc2)c1	-4.7	4.8	3.7	24.8	24.7	11.5	·	·
CCCCNC(=S)NC(=O)c1ccc(Cl)cc1Cl	-6.1	38.2	6.3	-1.5	48.7*	54.1*	36.5*	52.6*
C=CCNC(=O)/C(C#N)=C/c1c(C)nn(-c2ccccc2)c1Cl	-5.3	66.7*	33.7	62.5	70.7*	72.0*	76.2*	72.3*	TIM10 conf=65.2*
O=C(/C=C/c1ccc(F)cc1)c1cc(Br)ccc1O	-13.1	52.9*	-22.3	-4.5	45.1*	50.2*	71.0*	22.4	TIM10 conf=70.0*
CC(=O)N/C(=N/c1nc(C)cc(C)n1)Nc1cccc(C)c1	-4.6	4.9	18.4	-2.0	-0.6	20.4	·	·
COc1ccc(-c2nnc(N3CCCCC3)c3ccccc23)cc1	-6.6	28.6	5.7	0.7	51.4*	60.2*	47.5*	55.5*
S=c1[nH]nc(-c2ccc(Cl)cc2)n1/N=C/C=C/c1ccco1	2.7	36.2	1.4	-2.6	44.6*	51.4*	29.5	37.9
CCC1CCC(C(=O)NC(CCSC)C(=O)NCCN(CC(C)C)CC(C)C)CC1 (configuration not stated)	-0.1	8.5	7.6	6.3	6.9	-1.5	·	·
Oc1ccc(Br)cc1/C=N/n1c(-c2ccccc2)n[nH]c1=S	3.0	21.8	9.7	-2.0	46.4*	56.8*	41.3*	59.0*
CC(C)(C)OC(=O)NCC(=O)NNC(=O)C(C(=O)OCc1ccccc1)c1ccccc1 (configuration not stated)	·	0.6	-0.5	·	6.8	7.0	·	·
O=C(NCCc1ccccc1)C(c1cccs1)N(C(=O)CCl)c1ccc(Cl)cc1 (configuration not stated)	-6.6	55.8*	12.2	16.7	54.6*	52.8*	53.8*	58.3*	TIM10 conf=-23.3

Compound activity: PubChem, several laboratories
